From PubChem BioAssay (NCI) come the findings set out here.

Molecules are shown by their SMILES. The panel holds about 83,000 compounds, 20% with a hit somewhere; the sample as a whole holds those more often.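 Cells were grown in 96-well plates and exposed to the test compound at a single concentration for 48 hours; results are reported as percent growth, with values below 10 considered active.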 A number with no mark means an inactive call. Active and inactive are the calls of the source.

Test systems include DU-145 prostate; K-562 leukemia; MALME-3M melanoma; MDA-MB-231 breast; RXF 393 renal; SF-268 CNS; SF-295 CNS; SF-539 CNS; UACC-257 melanoma; M14 melanoma; HCT-15 colon; HT29 colon; SNB-75 CNS; SNB-19 CNS; U251 CNS; PC-3 prostate; SK-MEL-5 melanoma; UACC-62 melanoma; LOX IMVI melanoma; SK-MEL-28 melanoma.
Experiment in all cases: NCI-60 one-dose screen, 48 h (100 = growth as untreated, 0 = no growth, -100 = all killed)
Holding throughout (details): 10 µM unless noted

With `CC(=O)c1sc2sc(C(C)=O)c(C)c2c1C`, the growth with DU-145 prostate is 111%; in the test with K-562 leukemia it was 95.5%; with MALME-3M melanoma, 126%; with MDA-MB-231 breast, 101%; in the test on RXF 393 renal, 93%; in the test on SF-268 CNS it was 97.1%. Besides, the growth in the test on SF-295 CNS was 105%; in the test with SF-539 CNS, 85.1%; in the test on UACC-257 melanoma, 81.3%; in the test on M14 melanoma, 107%; with HCT-15 colon, 105%; in the test on HT29 colon, 79.4%. For the same compound, the growth was 90.6% in the test on SNB-75 CNS; 105% in the test on SNB-19 CNS; 93.9% with U251 CNS; 77.7% in the test on PC-3 prostate; 98.2% in the test with SK-MEL-5 melanoma; 75% in the test on UACC-62 melanoma. In addition, the values for the growth with LOX IMVI melanoma and with SK-MEL-28 melanoma were 95.6% and 100%, respectively.
With `CCOC(=O)c1c(C)nc2ccccc2c1/C=C/c1ccccc1`, the growth is 91.9% in the test on DU-145 prostate; 44.4% in the test with K-562 leukemia; 111% with MALME-3M melanoma; 81.9% in the test with MDA-MB-231 breast; 113% in the test on RXF 393 renal; 85.4% in the test with SF-268 CNS. The growth with SF-295 CNS is 66.4%; with SF-539 CNS, 89%; in the test with UACC-257 melanoma it was 76.6%; with M14 melanoma it was 82.8%; in the test with HCT-15 colon, 64.3%; with HT29 colon it was 82.6%. Moreover, the growth with SNB-75 CNS is 80.1%; with SNB-19 CNS, 77.3%; in the test on U251 CNS, 79.7%; in the test with PC-3 prostate it was 69.9%; with SK-MEL-5 melanoma, -0.202% (active); in the test on UACC-62 melanoma, 52.2%. The growth was 71.8% in the test on LOX IMVI melanoma and 102% in the test with SK-MEL-28 melanoma.
On to `COc1ccc(/C=C(/c2ccccc2)[N+](=O)[O-])c(OC)c1`, for which the growth in the test with DU-145 prostate is 38.6%; in the test on K-562 leukemia, 6.07% (active); with MALME-3M melanoma, -27% (active); in the test with MDA-MB-231 breast, 12.1%; with RXF 393 renal, -67.8% (active); in the test on SF-268 CNS it was 14.3%. The growth is 9.19% (active) with SF-295 CNS; -48.5% (active) in the test on SF-539 CNS; 10.4% in the test on UACC-257 melanoma; 5.14% (active) in the test with M14 melanoma; -36.4% (active) with HCT-15 colon; -19.2% (active) with HT29 colon. Moreover, the growth was 53.3% with SNB-75 CNS; -9.71% (active) with SNB-19 CNS; -59.8% (active) in the test with U251 CNS; -20.6% (active) in the test on PC-3 prostate; -25% (active) with SK-MEL-5 melanoma; -53.9% (active) with UACC-62 melanoma. Moreover, the growth is -83.5% (active) in the test on LOX IMVI melanoma and -25.3% (active) in the test on SK-MEL-28 melanoma.
As to `Cc1ccc(-c2nc(-c3cn(C)c4ncccc34)cs2)cc1`, the growth is -56.4% [100 µM] (active) with DU-145 prostate; 10.3% [100 µM] in the test on K-562 leukemia; -40% [100 µM] (active) in the test on MALME-3M melanoma; -14.6% [100 µM] (active) with MDA-MB-231 breast; -37.8% [100 µM] (active) in the test with RXF 393 renal; 2.72% [100 µM] (active) in the test on SF-268 CNS. The growth is -42.2% [100 µM] (active) in the test on SF-295 CNS; -79% [100 µM] (active) with SF-539 CNS; -7.24% [100 µM] (active) with UACC-257 melanoma; -63.7% [100 µM] (active) in the test on M14 melanoma; -18% [100 µM] (active) in the test with HCT-15 colon; -68.1% [100 µM] (active) with HT29 colon. In addition, the growth was -40.2% [100 µM] (active) with SNB-75 CNS; -21.1% [100 µM] (active) in the test with SNB-19 CNS; -7.83% [100 µM] (active) with U251 CNS; -20.6% [100 µM] (active) in the test with PC-3 prostate; -84.9% [100 µM] (active) with SK-MEL-5 melanoma; -50.3% [100 µM] (active) with UACC-62 melanoma. The growth is -41% [100 µM] (active) in the test on LOX IMVI melanoma and -19.7% [100 µM] (active) in the test on SK-MEL-28 melanoma.
As for `COc1cccc(CNc2c3ccccc3nc3ccccc23)c1`, the growth in the test with DU-145 prostate was 53.3%; in the test with K-562 leukemia it was 6.57% (active); in the test with MALME-3M melanoma it was 44%; with MDA-MB-231 breast, 49.9%; with RXF 393 renal, 13.8%; in the test on SF-268 CNS it was 71.2%. Also, the growth is 36% in the test on SF-295 CNS; 19.4% in the test on SF-539 CNS; 55% in the test on UACC-257 melanoma; 35.2% in the test with M14 melanoma; 24.4% in the test on HCT-15 colon; 18.7% in the test on HT29 colon. For the same compound, the growth was 56.9% in the test on SNB-75 CNS; 36% in the test on SNB-19 CNS; 38.7% in the test with U251 CNS; 38.9% in the test on PC-3 prostate; 57.6% with SK-MEL-5 melanoma; 63.5% with UACC-62 melanoma. Also, the results for the growth with LOX IMVI melanoma and in the test with SK-MEL-28 melanoma were 19.8% and 81.2%, respectively.
Consider `Cc1cccc2c1C[C@@]1(C2=O)C(c2ccc(C(C)(C)C)cc2)=NOS1=O` (stereo not given in full), for which the growth in the test on DU-145 prostate was 103%; with K-562 leukemia, 77.8%; in the test with MALME-3M melanoma, 93.3%; in the test on MDA-MB-231 breast, 86.1%; with RXF 393 renal it was 100%; in the test with SF-268 CNS, 94.7%. Besides, the growth in the test with SF-295 CNS was 99.2%; with SF-539 CNS it was 108%; with UACC-257 melanoma, 95.8%; in the test on M14 melanoma it was 88.8%; with HCT-15 colon, 72.1%; in the test with HT29 colon, 98.1%. Besides, the growth with SNB-75 CNS was 101%; in the test on SNB-19 CNS, 93.5%; in the test with U251 CNS it was 88.2%; in the test with PC-3 prostate it was 68.8%; with SK-MEL-5 melanoma it was 90.3%; in the test with UACC-62 melanoma, 73.8%. In addition, the growth is 76.6% in the test on LOX IMVI melanoma and 110% in the test on SK-MEL-28 melanoma.
For the compound `CN(Cc1cnc2nc(N)nc(N)c2n1)c1ccc(C(=O)NC(CCC(=O)O)C(=O)O)cc1Br` (stereo not given), the growth is 25.2% with DU-145 prostate; 31.1% in the test with K-562 leukemia; 98.1% in the test on MALME-3M melanoma; 60.2% in the test on MDA-MB-231 breast; 58.6% in the test with RXF 393 renal; 34.4% with SF-268 CNS. Besides, the growth is 27% in the test with SF-295 CNS; 6.95% (active) in the test with SF-539 CNS; 59.4% in the test with UACC-257 melanoma; 30.9% in the test with M14 melanoma; 34.9% with HCT-15 colon; 21.2% in the test on HT29 colon. In addition, the growth in the test on SNB-75 CNS was 54.5%; with SNB-19 CNS, 45.4%; in the test on U251 CNS, 43%; in the test with PC-3 prostate, 56.9%; in the test on SK-MEL-5 melanoma, 13.8%; in the test with UACC-62 melanoma, 30.9%. Besides, the growth in the test with LOX IMVI melanoma was 17.7%; in the test with SK-MEL-28 melanoma it was 50%.
